Measured values taken from PubChem BioAssay (NCI).
The panel holds about 83,000 compounds, 20% with a hit somewhere; the sample as a whole holds those more often.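 Growth was measured after 48 h exposure to one concentration of compound in 96-well plates. Values under 10 count as active.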 Calls of active or inactive are those of the source.

How the values were obtained:
Experiment in all cases: NCI-60 one-dose screen, 48 h (100 = growth as untreated, 0 = no growth, -100 = all killed)
Conditions in all cases: 10 µM
[1] = tested on: NCI-H23 lung
[2] = tested on: NCI-H226 lung
[3] = tested on: NCI-H322M lung
[4] = tested on: HOP-62 NSCLC
[5] = tested on: NCI-H460 lung
[6] = tested on: HOP-92 NSCLC
[7] = tested on: NCI-H522 lung
[8] = tested on: A549/ATCC NSCLC
[9] = tested on: 786-0 renal
[10] = tested on: COLO 205 colon
[11] = tested on: DU-145 prostate
[12] = tested on: K-562 leukemia
[13] = tested on: MALME-3M melanoma
[14] = tested on: MDA-MB-231 breast
[15] = tested on: SF-268 CNS
[16] = tested on: SF-295 CNS
[17] = tested on: SF-539 CNS
[18] = tested on: UACC-257 melanoma
[19] = tested on: M14 melanoma

Measured: growth

O=S(=O)(Nc1ncccn1)c1ccc(-n2c(-c3ccc(Br)cc3)nc(-c3ccccc3)c2-c2ccccc2)cc1
active: [16] 8.26%
inactive: [1] 22.5% | [2] 26% | [3] 64.1% | [4] 56.8% | [5] 31.7% | [6] 11.4% | [7] 74.5% | [8] 34.9% | [9] 34.5% | [10] 124% | [11] 58.3% | [12] 44% | [13] 74.6% | [14] 51.3% | [15] 32.5% | [17] 55.8% | [18] 59.4% | [19] 38.4%

COc1ccc(/C(CSc2nnc(-c3c[nH]c4ccccc34)n2-c2ccccc2)=N/O)cc1
inactive: [1] 41.6% | [2] 18.2% | [3] 36.4% | [4] 45% | [5] 17.3% | [6] 28.2% | [7] 36.5% | [8] 34.2% | [9] 59.7% | [10] 36.3% | [11] 43% | [12] 18.7% | [13] 73.1% | [14] 60.7% | [15] 48.5% | [16] 21% | [17] 57.3% | [18] 50.1% | [19] 28.9%

Nc1nc(Nc2ccc(Cl)cc2)n(Cc2cccc(Br)c2)n1
inactive: [3] 11.8% | [11] 12.1%
active: [1] -37.9% | [2] -12.6% | [4] -30.4% | [5] -65.9% | [6] -49.5% | [7] -46.2% | [8] 8.74% | [9] -46.8% | [10] -68.8% | [12] 7.99% | [13] -53.2% | [14] -68.7% | [15] -27.4% | [16] -63.2% | [17] -86.6% | [18] -15.6% | [19] -48.8%

COC1=C[C@@]23CCC(=O)N2CCc2cc4c(cc2[C@H]3[C@H]1OC(=O)C(C)(C)O)OCO4
inactive: [1] 95.6% | [2] 93.2% | [3] 101% | [4] 89.2% | [5] 115% | [6] 92% | [7] 95.6% | [8] 102% | [9] 95.7% | [10] 120% | [11] 108% | [12] 107% | [13] 102% | [14] 94.9% | [15] 104% | [16] 95.8% | [17] 93.6% | [18] 104% | [19] 102%

O=C(NO)c1ccc(CN2CCN(c3nc(-c4ccccc4)c4ccccc4n3)CC2)cc1
inactive: [3] 23.6% | [6] 37% | [9] 14% | [11] 23.1% | [12] 11.4% | [13] 11.2% | [14] 35% | [15] 26.5% | [18] 43.3%
active: [1] -5.08% | [2] 3.26% | [4] 2.94% | [5] 6.1% | [7] -21.2% | [8] 1.35% | [10] 6.97% | [16] -11.7% | [17] -23.8% | [19] 5.75%

COc1ccc2cc([C@H](C)C(=O)NCc3ccccc3)ccc2c1
inactive: [1] 33.6% | [2] 59.5% | [3] 49.7% | [4] 41.8% | [5] 17.7% | [6] 104% | [8] 59.7% | [9] 59.7% | [11] 29.4% | [12] 20.1% | [13] 55.2% | [14] 38.4% | [15] 60.2% | [16] 12.8% | [18] 64.7% | [19] 38.2%
active: [7] -5.33% | [10] 0.915% | [17] 2.48%

O=C1CCC(N2Cc3cc(CC(=O)Nc4ccc(N5CCCCC5)cc4)ccc3C2=O)C(=O)N1 (centres undefined)
active: [6] -5.24% | [13] -25.4% | [14] 7.12%
inactive: [1] 93.8% | [2] 16.3% | [3] 56.6% | [4] 23.5% | [5] 98.6% | [7] 65.3% | [8] 68.3% | [9] 42.5% | [10] 37.5% | [11] 94.5% | [12] 77.3% | [15] 61.9% | [16] 57.4% | [17] 65.6% | [18] 102% | [19] 39.4%

O=c1[nH]c2ccccc2cc1CSc1ccc(Nc2nccc(-c3ccc4ccccc4c3)n2)cc1
active: [6] -3.82%
inactive: [1] 18.1% | [2] 19% | [3] 70.1% | [4] 74.7% | [5] 24.3% | [7] 71.5% | [8] 22.4% | [9] 51.7% | [10] 25.3% | [11] 25.5% | [12] 64% | [13] 39% | [14] 30.5% | [15] 72.1% | [16] 89.6% | [17] 16.1% | [18] 105% | [19] 69.8%

O=C(CSc1nnc(-c2c[nH]c3ccccc23)n1-c1ccccc1)Nc1ccc(C(=O)/C=C/c2ccccc2Cl)cc1
inactive: [1] 36.1% | [2] 75.6% | [3] 97.3% | [4] 91.9% | [5] 89% | [6] 96.5% | [7] 83.1% | [8] 91.1% | [9] 103% | [10] 96.2% | [11] 82% | [12] 55.9% | [13] 64.6% | [14] 78% | [15] 66.5% | [16] 72% | [17] 42.6% | [18] 107% | [19] 87.7%

COc1ccc(-c2cc(-c3cc(C(=O)c4ccc(Br)cc4)n4ccc(C)cc34)nc(N)c2C#N)cc1
inactive: [1] 63.1% | [2] 60.4% | [3] 93.6% | [4] 95.1% | [5] 84.7% | [6] 87.5% | [7] 89.9% | [8] 93.2% | [9] 56.9% | [10] 67.2% | [11] 75.9% | [12] 92.6% | [13] 74.4% | [14] 59.7% | [15] 93.9% | [16] 89.1% | [18] 88% | [19] 64.6%
active: [17] 5.3%

CN(C)c1ccc(/C=C/C(=O)c2ccc(NC(=O)CN3C(=O)NC(C)(c4ccccc4)C3=O)cc2)cc1 (centres undefined)
inactive: [1] 66% | [2] 53.2% | [3] 88.8% | [4] 88.9% | [5] 73.7% | [6] 65.3% | [7] 78.3% | [8] 56.5% | [9] 29.8% | [10] 110% | [11] 75.3% | [12] 27.9% | [13] 80.3% | [14] 68.1% | [15] 57.9% | [16] 54.9% | [17] 55.2% | [18] 62.9% | [19] 51.5%

O=C(CSc1nnc(-c2c[nH]c3ccccc23)n1-c1ccccc1)c1ccccc1
active: [2] 4.48% | [17] 7.59%
inactive: [1] 44.9% | [3] 81.2% | [4] 23.4% | [5] 61.8% | [6] 47% | [7] 71.6% | [8] 85.5% | [9] 29.6% | [10] 93.4% | [11] 85.7% | [12] 52.8% | [13] 37.4% | [14] 27% | [15] 31.7% | [16] 72% | [18] 103% | [19] 73.6%

COc1ccc(CN2[C@H](C(=O)NCCCCCCC(=O)NO)Cc3c([nH]c4ccccc34)[C@H]2C2CC2)cc1
inactive: [2] 28.1% | [4] 14% | [8] 17.3% | [9] 17.4% | [15] 14.5% | [19] 17.6%
active: [1] -17.5% | [3] 9.54% | [5] 6.41% | [6] -24.5% | [7] -44.6% | [10] -94.8% | [11] 9.36% | [12] 7.5% | [13] 1.45% | [14] -23% | [16] -58.8% | [17] 2.87% | [18] 9.9%

Cc1cc(C)nc(NS(=O)(=O)c2ccc(N/C(N)=N/c3nccc(-c4cccs4)n3)cc2)n1
inactive: [1] 90% | [2] 77.8% | [3] 95.6% | [4] 83% | [5] 99.2% | [6] 107% | [7] 90.5% | [8] 99.7% | [9] 111% | [10] 105% | [11] 109% | [12] 89.3% | [13] 94.2% | [14] 87% | [15] 99.4% | [16] 92.6% | [17] 80.4% | [18] 111% | [19] 106%

COc1ccc(/C=C/C(=O)c2ccc(N3CCN(C)CC3)cc2)c(C(F)(F)F)c1
inactive: [1] 28.2% | [2] 46.4% | [3] 76.5% | [4] 79.6% | [5] 11.2% | [6] 46.8% | [7] 52.8% | [8] 48.4% | [9] 41.6% | [11] 41.3% | [13] 45.2% | [14] 37.4% | [15] 70.8% | [16] 18.4% | [17] 14.6% | [18] 63.3% | [19] 38.3%
active: [10] -64.6% | [12] 2.66%

CN1CCCN(Cc2ccc(C(=O)Nc3cccc(Nc4ccc5c(O)cccc5n4)c3)cc2C(F)(F)F)CC1
inactive: [2] 57.4% | [12] 11.5%
active: [1] -82.1% | [3] -72.1% | [4] -69.8% | [5] -85.3% | [6] -51.5% | [7] -83.4% | [8] -61.4% | [9] -74.8% | [10] -64.4% | [11] -44.5% | [13] -95.9% | [14] -75.6% | [15] -55.6% | [16] -91% | [17] -98.3% | [18] -81.3% | [19] -84.7%
